Measurements published in the supplement of paper PMC10849652.
About 7,900 targets were measured; listed, in parts, are those with a hit and a random draw of the rest. About 0.6% of all pairs of compound and target were hits.

Key:
Assay in all cases: log2 fold change, soluble protein after heating vs DMSO (PISA); higher = thermal stabilisation; K562 cells, 10 uM, 30 min; active = over 0.2 and 3.5 SD of the protein, either way, in both replicates (recomputed)
erlotinib = compound: C#Cc1cccc(Nc2ncnc3cc(OCCOC)c(OCCOC)cc23)c1 [erlotinib]
In short: (§1)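 Aliquots of K562 cells (2×10^6 cells/mL) treated with 10 μM compound for 30 min were heated for 3 min over 48°C-58°C. After pooling and extraction in PBS with 0.5% NP-40 at 4°C, soluble protein from a 21,000xg, 90 min spin was quantified by TMTpro 16plex LC-MS/MS with channel sums equalised. Thermal stability is expressed against control samples, from duplicates, as a log2 fold change.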

[1] = compound: C/C(=N\NC(=O)C1=CC(=CC=C1)S(=O)(=O)N2CCOCC2)/C3=C(C=CC(=C3)Cl)O
In short: as §1

[2] = compound: C1=CC(=C(C=C1Cl)C2=NC3=NC=CN=C3C(=N2)NC4=CC=NC=C4)F
In short: as §1

[3] = compound: C1=CC(=CC=C1C2=NC3=C(N2)C=C(C=C3)C(=O)N)OC4=CC=C(C=C4)Cl
In short: as §1

[4] = compound: C1=CC2=C(C=CC(=C2)/C=C\3/C(=O)NC(=NCC4=CC=CS4)S3)N=C1
In short: as §1

[5] = compound: C1=CC2=NC=CN=C2C=C1/C=C/3\C(=O)NC(=O)S3
In short: as §1

[6] = compound: C1=CC=C(C=C1)C2=NC(=C(N2)C3=CC=NC=C3)C4=CC(=C(C=C4)Cl)O
In short: as §1

[7] = compound: C1=CC=C2C(=C1)C3=NNC4=CC=CC(=C43)C2=O
In short: as §1

[8] = compound: C1CCN(C1)C(=O)NC2=CC=CC(=C2)NC3=NC=C(C(=N3)NCCC4=CN=CN4)Br
In short: as §1

[9] = compound: C1CN(CCC1(CC2=CC=C(C=C2)Cl)N)C3=NC=NC4=C3C=CN4
In short: as §1

IRAK-1-4 Inhibitor I = compound: C1COCCN1CCN2C3=CC=CC=C3N=C2NC(=O)C4=CC(=CC=C4)[N+](=O)[O-] [IRAK-1-4 Inhibitor I]
In short: as §1

ibrutinib = compound: C=CC(=O)N1CCC[C@@H](n2nc(-c3ccc(Oc4ccccc4)cc3)c3c(N)ncnc32)C1 [ibrutinib]
In short: as §1

[10] = compound: CC(=O)c1cnc2ccc(-c3cc(Cl)c(O)c(Cl)c3)nc2c1N[C@H]1CC[C@H](CN(C)C)CC1
In short: as §1

ralimetinib = compound: CC(C)(C)Cn1c(N)nc2ccc(-c3[nH]c(C(C)(C)C)nc3-c3ccc(F)cc3)nc21 [ralimetinib]
In short: as §1

[11] = compound: CC(C)(O)CC(=O)NCCn1ccc2ncnc(Nc3ccc(Oc4cccc(C(F)(F)F)c4)c(Cl)c3)c21
In short: as §1

[12] = compound: CC(C)C1=C2N=C(C=C(N2N=C1)NCC3=CC=CC=C3)NCCCCCCN
In short: as §1

[13] = compound: CC(C)C[C@@H](C=O)NC(=O)[C@H](CC(C)C)NC(=O)[C@H](CC(C)C)NC(=O)OCc1ccccc1
In short: as §1

pinometostat = compound: CC(C)N(C[C@H]1O[C@@H](n2cnc3c(N)ncnc32)[C@H](O)[C@@H]1O)[C@H]1C[C@@H](CCc2nc3cc(C(C)(C)C)ccc3[nH]2)C1 [pinometostat]
In short: as §1

[14] = compound: CC1=C(C(CC(=O)N1)C2=CC=C(C=C2)C(F)(F)F)C(=O)NC3=C(C=C4C(=C3)C=NN4)F
In short: as §1

[15] = compound: CC1=C(C2=C(C=C1)C(=O)C3=CC=CC=C3N2CCCN)C
In short: as §1

Measured: log2 fold change

SPINDOC (UniProt Q9BUA3)
Sequence of UniProt Q9BUA3 (Q9BUA3 whole entry, looked up): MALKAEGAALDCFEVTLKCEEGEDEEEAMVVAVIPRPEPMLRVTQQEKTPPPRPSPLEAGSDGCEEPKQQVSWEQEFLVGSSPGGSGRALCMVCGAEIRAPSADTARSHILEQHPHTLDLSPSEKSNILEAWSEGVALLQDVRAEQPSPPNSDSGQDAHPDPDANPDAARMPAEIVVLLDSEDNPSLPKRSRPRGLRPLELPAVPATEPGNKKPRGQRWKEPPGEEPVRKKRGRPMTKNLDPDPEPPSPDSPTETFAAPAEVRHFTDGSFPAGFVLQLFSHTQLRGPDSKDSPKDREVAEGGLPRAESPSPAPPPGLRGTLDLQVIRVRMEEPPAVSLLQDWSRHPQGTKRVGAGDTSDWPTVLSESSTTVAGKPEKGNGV
inactive: erlotinib -0.013 | [1] -0.017 | [2] -0.01 | [3] -0.044 | [4] 0.036 | [5] 0.074 | [6] -0.063 | [7] -0.066 | [8] -0.129 | [9] 0.09 | IRAK-1-4 Inhibitor I 0.029 | ibrutinib 0.089 | [10] 0.017 | ralimetinib 0.084 | [11] -0.01 | [12] 0.103 | [13] 0 | pinometostat 0.075 | [14] 0.093 | [15] -0.24

TIMM21 (UniProt Q9BVV7)
Sequence of UniProt Q9BVV7 (Q9BVV7 whole entry, looked up): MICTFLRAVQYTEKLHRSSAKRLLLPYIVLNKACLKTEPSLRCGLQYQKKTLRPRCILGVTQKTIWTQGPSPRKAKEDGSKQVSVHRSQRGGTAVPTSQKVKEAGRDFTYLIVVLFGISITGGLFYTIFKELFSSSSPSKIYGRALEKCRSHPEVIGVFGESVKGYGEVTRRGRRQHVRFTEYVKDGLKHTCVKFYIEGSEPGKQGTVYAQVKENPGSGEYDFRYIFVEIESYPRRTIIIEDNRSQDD
inactive: erlotinib 0.026 | [1] 0.068 | [2] 0.004 | [3] -0.008 | [4] 0.035 | [5] -0.001 | [6] -0.001 | [7] 0.081 | [8] -0.002 | [9] 0.021 | IRAK-1-4 Inhibitor I -0.009 | ibrutinib -0.02 | [10] -0.026 | ralimetinib -0.01 | [11] 0.011 | [12] -0.169 | [13] 0.099 | pinometostat -0.02 | [14] -0.013 | [15] 0.063

ST3GAL2 (UniProt Q16842)
Sequence of UniProt Q16842 (Q16842 whole entry, looked up): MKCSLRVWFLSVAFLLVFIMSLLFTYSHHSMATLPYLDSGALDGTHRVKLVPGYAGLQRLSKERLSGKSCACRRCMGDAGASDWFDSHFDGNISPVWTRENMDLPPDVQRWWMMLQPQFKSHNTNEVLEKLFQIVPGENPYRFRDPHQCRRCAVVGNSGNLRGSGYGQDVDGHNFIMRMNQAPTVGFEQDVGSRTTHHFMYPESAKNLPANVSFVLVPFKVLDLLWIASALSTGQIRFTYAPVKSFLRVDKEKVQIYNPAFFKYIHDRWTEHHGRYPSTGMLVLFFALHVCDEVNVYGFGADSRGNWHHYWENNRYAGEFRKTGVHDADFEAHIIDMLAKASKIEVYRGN
inactive: erlotinib 0.032 | [1] 0.07 | [2] -0.069 | [3] 0.009 | [4] -0.085 | [5] -0.052 | [6] -0.057 | [7] 0.045 | [8] -0.024 | [9] 0.108 | IRAK-1-4 Inhibitor I -0.183 | ibrutinib -0.105 | [10] -0.115 | ralimetinib -0.009 | [11] 0.119 | [12] -0.12 | [13] 0.066 | pinometostat -0.031 | [14] -0.037 | [15] 0.046

STK39 (UniProt Q9UEW8)
inactive: erlotinib 0.064 | [1] 0.07 | [2] 0.038 | [3] -0.096 | [4] 0.035 | [5] 0.06 | [6] 0.034 | [7] 0.019 | [8] 0.014 | [9] -0.025 | IRAK-1-4 Inhibitor I 0.048 | ibrutinib -0.006 | ralimetinib 0.022 | [11] -0.09 | [12] -0.124 | [13] -0.018 | pinometostat -0.02 | [14] 0.013 | [15] 0.007
active: [10] -0.3

SP1 (UniProt P08047)
Sequence of UniProt P08047 (P08047 whole entry, looked up): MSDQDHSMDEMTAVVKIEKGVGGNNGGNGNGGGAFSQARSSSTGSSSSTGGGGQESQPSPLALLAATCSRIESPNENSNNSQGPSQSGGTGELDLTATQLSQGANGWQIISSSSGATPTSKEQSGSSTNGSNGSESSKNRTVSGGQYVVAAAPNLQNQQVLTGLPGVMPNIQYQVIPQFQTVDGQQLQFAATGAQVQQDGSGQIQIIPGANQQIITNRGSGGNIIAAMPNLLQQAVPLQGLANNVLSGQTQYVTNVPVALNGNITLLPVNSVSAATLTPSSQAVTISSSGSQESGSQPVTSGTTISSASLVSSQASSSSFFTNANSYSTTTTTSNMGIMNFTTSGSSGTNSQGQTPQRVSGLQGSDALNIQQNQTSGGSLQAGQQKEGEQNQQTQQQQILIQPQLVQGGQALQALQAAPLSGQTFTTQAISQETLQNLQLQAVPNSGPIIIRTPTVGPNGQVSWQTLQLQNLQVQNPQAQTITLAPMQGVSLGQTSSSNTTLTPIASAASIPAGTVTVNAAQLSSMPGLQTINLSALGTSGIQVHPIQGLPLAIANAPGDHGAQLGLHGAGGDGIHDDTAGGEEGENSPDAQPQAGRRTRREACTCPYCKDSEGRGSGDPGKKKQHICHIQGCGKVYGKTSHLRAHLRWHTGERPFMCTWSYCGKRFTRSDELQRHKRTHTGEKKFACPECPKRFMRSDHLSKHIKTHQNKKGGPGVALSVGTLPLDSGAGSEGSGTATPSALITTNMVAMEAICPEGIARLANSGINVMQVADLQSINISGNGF
active: [15] -0.312
inactive: erlotinib -0.055 | [1] -0.03 | [2] -0.046 | [3] 0.043 | [4] 0.006 | [5] 0.01 | [6] 0.001 | [7] -0.031 | [8] 0.047 | [9] -0.019 | IRAK-1-4 Inhibitor I 0.013 | ibrutinib 0.024 | [10] 0.029 | ralimetinib -0.049 | [11] -0.031 | [12] -0.05 | [13] 0.064 | pinometostat 0.04 | [14] 0.043

TAMM41 isoform 3 (UniProt Q96BW9)
Sequence of UniProt Q96BW9 (Q96BW9 whole entry, looked up): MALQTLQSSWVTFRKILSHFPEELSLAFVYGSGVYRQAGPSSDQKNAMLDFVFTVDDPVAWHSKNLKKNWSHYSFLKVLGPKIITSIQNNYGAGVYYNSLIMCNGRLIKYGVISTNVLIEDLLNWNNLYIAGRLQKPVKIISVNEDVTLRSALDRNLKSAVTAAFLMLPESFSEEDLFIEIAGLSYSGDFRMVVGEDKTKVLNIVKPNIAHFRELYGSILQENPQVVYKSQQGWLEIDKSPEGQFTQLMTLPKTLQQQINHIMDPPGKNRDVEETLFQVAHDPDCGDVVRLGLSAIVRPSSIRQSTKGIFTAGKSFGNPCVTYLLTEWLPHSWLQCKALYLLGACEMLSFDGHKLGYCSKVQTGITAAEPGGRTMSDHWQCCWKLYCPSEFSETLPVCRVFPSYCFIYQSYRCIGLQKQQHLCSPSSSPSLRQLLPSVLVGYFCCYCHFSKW
inactive: erlotinib 0.047 | [1] 0.03 | [2] 0.058 | [3] -0.007 | [4] 0.061 | [5] 0.009 | [6] 0.045 | [7] 0.007 | [8] -0.007 | [9] 0.056 | IRAK-1-4 Inhibitor I 0.075 | ibrutinib 0.022 | [10] -0.061 | ralimetinib -0.04 | [11] -0.172 | [12] -0.214 | [13] 0.043 | pinometostat 0.015 | [14] 0.013 | [15] 0.169

STXBP2 isoform 3 (UniProt Q15833)
Sequence of UniProt Q15833 (Q15833 whole entry, looked up): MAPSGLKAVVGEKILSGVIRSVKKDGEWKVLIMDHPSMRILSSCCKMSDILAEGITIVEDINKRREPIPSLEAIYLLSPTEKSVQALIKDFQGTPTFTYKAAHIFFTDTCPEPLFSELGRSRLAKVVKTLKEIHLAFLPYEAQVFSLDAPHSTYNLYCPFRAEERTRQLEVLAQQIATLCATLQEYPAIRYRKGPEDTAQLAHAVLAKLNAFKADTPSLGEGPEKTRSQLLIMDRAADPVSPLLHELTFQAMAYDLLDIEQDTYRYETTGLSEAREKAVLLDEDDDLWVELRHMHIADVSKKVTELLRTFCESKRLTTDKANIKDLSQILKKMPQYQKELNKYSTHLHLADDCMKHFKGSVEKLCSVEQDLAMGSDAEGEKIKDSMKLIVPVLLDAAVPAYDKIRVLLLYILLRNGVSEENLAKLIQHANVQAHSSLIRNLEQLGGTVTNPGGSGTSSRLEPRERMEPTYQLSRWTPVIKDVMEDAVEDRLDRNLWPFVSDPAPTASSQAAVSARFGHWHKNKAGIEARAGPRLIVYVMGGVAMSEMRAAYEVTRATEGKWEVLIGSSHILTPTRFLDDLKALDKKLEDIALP
inactive: erlotinib 0.088 | [1] 0.139 | [2] -0.109 | [3] -0.049 | [4] 0.096 | [5] -0.004 | [6] 0.05 | [7] 0.026 | [8] -0.058 | [9] -0.166 | IRAK-1-4 Inhibitor I -0.11 | ibrutinib -0.057 | [10] -0.021 | ralimetinib 0.172 | [11] -0.065 | [13] 0.147 | pinometostat 0.189 | [14] 0.023 | [15] 0.025
active: [12] -0.364

SMG1 (UniProt Q96Q15)
inactive: erlotinib 0.012 | [1] 0.101 | [2] 0.066 | [3] -0.012 | [4] -0.029 | [5] 0 | [6] -0.088 | [7] 0.049 | [8] -0.054 | [9] 0.066 | IRAK-1-4 Inhibitor I -0.088 | ibrutinib 0.021 | [10] -0.002 | ralimetinib 0.012 | [11] 0.002 | [12] 0.007 | [13] -0.014 | pinometostat -0.06 | [14] 0.045 | [15] 0.054
